# Data as given in PubChem BioAssay (Tox21).
# Records with an inconclusive call do not appear. Entries that show only a call come without a potency. Calls of active or inactive are those of the source. Calls come from the whole dose curve; as a rule, active = well fitted inhibition curve with a large enough effect in the repeat runs; inconclusive = weak or mixed curves, or effect the other way; inactive = no such curve, though single readings can be large or run the other way.
# Experiment: qHTS assay to identify small molecule antagonists of the retinoic acid receptor (RAR) signaling pathway (AID 1159552; note: nearly all actives have a fitted effect of over 50% in size)
# Conditions: C3RL4 RARE luciferase reporter, retinol-stimulated, 6 h; series mostly up to 92.4 µM
# Method in brief: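 Quantitative HTS in C3RL4 RARE-luciferase reporter cells. Compounds were added with 1 uM (final) retinol; luminescence was read after 6 hr.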
row,SMILES,Potency
1,CCC1(CCC(C)C)C(=O)NC(=O)NC1=O,inactive
2,Clc1ccccc1,inactive
3,CCCCC1C(=O)NC(=O)N(C2CCCCC2)C1=O (stereo unspecified),inactive
4,C[C@H](N)[C@H](O)c1ccc(O)c(O)c1,inactive
5,CCCN(CCC)c1c([N+](=O)[O-])cc(C(C)C)cc1[N+](=O)[O-],inactive
6,CCOC(C(=O)OCCN(C)C)(c1ccccc1)c1ccccc1,inactive
7,O=C=NC1CCCCC1,inactive
8,CCOP(=S)(OCC)SCSc1cc(Cl)ccc1Cl,inactive
9,CCCCCCCCCCCCN(C)C,inactive
10,O=C(O)c1cc(I)cc(I)c1I,inactive
11,CN1C(=O)CN=C(c2ccccc2)c2cc([N+](=O)[O-])ccc21,inactive
12,CCOP(=S)(OCC)Oc1ccc(S(C)=O)cc1 (stereo unspecified),inactive
13,CC(C)(c1ccccc1)c1cc(-n2nc3ccccc3n2)c(O)c(C(C)(C)c2ccccc2)c1,inactive
14,Cc1nnc(-c2ccccc2)c(=O)n1N,inactive
15,O=CC=O,inactive
16,CCC1(CC)C(=O)NC(=O)NC1=O,inactive
17,CC(Cl)C(=O)O (stereo unspecified),inactive
18,O=S(=O)(Cl)Cl,inactive
19,COc1ccc(C(O)(c2cncnc2)C2CC2)cc1 (stereo unspecified),inactive
20,O=C(O)CCCOc1ccc(Cl)cc1Cl,inactive
21,O=C1CC[C@@]2(O)[C@H]3Cc4ccc(O)c5c4[C@@]2(CCN3CC2CC2)[C@H]1O5,inactive
22,C=CCSSCC=C,inactive
23,Nc1ccccc1C(=O)OCC(O)CO (stereo unspecified),inactive
24,FC(F)OC(F)(F)C(F)Cl (stereo unspecified),inactive
25,COCc1cnc(C2=NC(C)(C(C)C)C(=O)N2)c(C(=O)O)c1 (stereo unspecified),inactive
26,Nc1cc(Cl)cc(C(=O)O)c1Cl,inactive
